In all, about 5,500 compounds went through this assay and about 2,000 (36%) were called active. Inconclusive results (about 18%) are left out. Cut-off read from the data, not from the text of the source: active = normalized growth mostly below about 0.91 (no sharp cut-off); inconclusive = no clear call, values can overlap the other calls; inactive = mostly above about 0.92. This is one part of the list.
Assay: chemical genetic growth profiling, strain panel (AID 1159580);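 note: tested at 20 µM; growth read once vehicle control cultures reached saturation at 30 °C; 1 = growth at the plate median or of vehicle wells; lower values mean less growth of the strain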
Conditions: growth OD

Measured: normalized growth

COc1c(C)c2c(c(O)c1C/C=C(\C)CCC(=O)O)C(=O)OC2
inactive: S. cerevisiae deletion strains, locus YKL190W, strain CNB1, hits give low values 0.921 | S. cerevisiae deletion strains, locus YLR371W, strain rom2, hits give low values 0.955 | S. cerevisiae deletion strains, locus YLR384C, strain iki3, hits give low values 0.983 | S. cerevisiae deletion strains, locus YML016C, strain PPZ1, hits give low values 0.992 | S. cerevisiae deletion strains, locus YMR307W, strain GAS1, hits give low values 0.8 | S. cerevisiae deletion strains, locus YNL128W, strain TEP1, hits give low values 0.868 | S. cerevisiae deletion strains, locus YOL006C, strain TOP1, hits give low values 0.934 | S. cerevisiae deletion strains, locus YOL012C, strain htz1 0.529 | S. cerevisiae deletion strains, locus YOR061W, strain CKA2, hits give low values 0.945 | S. cerevisiae deletion strains, locus YOR136W, strain idh2, hits give low values 0.922 | S. cerevisiae deletion strains, locus YPL241C, strain CIN2, hits give low values 0.967
active: S. cerevisiae deletion strains, locus YKL009W, strain mrt4, hits give low values 0.561 | S. cerevisiae deletion strains, locus YKL068W, hits give low values 0.72 | S. cerevisiae deletion strains, locus YKL085W, strain MDH1 (second series), hits give low values 0.279 | S. cerevisiae deletion strains, locus YKL085W, strain MDH1, hits give low values 0.279 | S. cerevisiae deletion strains, locus YKL160W, strain elf1, hits give low values 0.596 | S. cerevisiae deletion strains, locus YKR001C, strain vps1, hits give low values 0.493 | S. cerevisiae deletion strains, locus YKR026C, strain gcn3, hits give low values 0.648 | S. cerevisiae deletion strains, locus YKR091W, strain srl3, hits give low values 0.763 | S. cerevisiae deletion strains, locus YLL001W, strain dnm1, hits give low values 0.398 | S. cerevisiae deletion strains, locus YLL026W, hits give low values 0.533 | S. cerevisiae deletion strains, locus YLL041C, strain sdh2, hits give low values 0.822 | S. cerevisiae deletion strains, locus YLR027C, strain aat2, hits give low values 0.514 | S. cerevisiae deletion strains, locus YLR039C, strain RIC1, hits give low values 0.504 | S. cerevisiae deletion strains, locus YLR058C, strain SHM2, hits give low values 0.844 | S. cerevisiae deletion strains, locus YLR102C, strain apc9, hits give low values 0.813 | S. cerevisiae deletion strains, locus YLR113W, strain HOG1, hits give low values 0.189 | S. cerevisiae deletion strains, locus YLR221C, strain rsa3, hits give low values 0.376 | S. cerevisiae deletion strains, locus YLR258W, strain gsy2, hits give low values 0.532 | S. cerevisiae deletion strains, locus YLR262C, strain YPT6 (second series), hits give low values 0.415 | S. cerevisiae deletion strains, locus YLR262C, strain YPT6, hits give low values 0.467 | S. cerevisiae deletion strains, locus YLR268W, strain sec22, hits give low values 0.612 | S. cerevisiae deletion strains, locus YLR320W, strain mms22, hits give low values 0.443 | S. cerevisiae deletion strains, locus YLR330W, strain CHS5, hits give low values 0.878 | S. cerevisiae deletion strains, locus YLR342W, strain FKS1 (second series), hits give low values 0.669 | S. cerevisiae deletion strains, locus YLR342W, strain FKS1, hits give low values 0.442 | S. cerevisiae deletion strains, locus YLR357W, strain rsc2, hits give low values 0.779 | S. cerevisiae deletion strains, locus YLR370C, strain arc18, hits give low values 0.435 | S. cerevisiae deletion strains, locus YLR418C, strain cdc73, hits give low values 0.816 | S. cerevisiae deletion strains, locus YML032C, strain rad52, hits give low values 0.626 | S. cerevisiae deletion strains, locus YML120C, strain ndi1, hits give low values 0.406 | S. cerevisiae deletion strains, locus YML124C, strain tub3, hits give low values 0.737 | S. cerevisiae deletion strains, locus YMR058W, strain fet3, hits give low values 0.587 | S. cerevisiae deletion strains, locus YMR078C, strain ctf18, hits give low values 0.843 | S. cerevisiae deletion strains, locus YMR125W, strain sto1, hits give low values 0.635 | S. cerevisiae deletion strains, locus YMR129W, hits give low values 0.571 | S. cerevisiae deletion strains, locus YMR205C, strain PFK2, hits give low values 0.497 | S. cerevisiae deletion strains, locus YMR223W, strain ubp8, hits give low values 0.732 | S. cerevisiae deletion strains, locus YMR231W, strain pep5, hits give low values 0.358 | S. cerevisiae deletion strains, locus YMR263W, strain SAP30, hits give low values 0.765 | S. cerevisiae deletion strains, locus YNL067W, strain RPL9B, hits give low values 0.782 | S. cerevisiae deletion strains, locus YNL071W, strain lat1, hits give low values 0.531 | S. cerevisiae deletion strains, locus YNL153C, strain GIM3, hits give low values 0.811 | S. cerevisiae deletion strains, locus YNL183C, strain NPR1, hits give low values 0.0633 | S. cerevisiae deletion strains, locus YNL209W, strain ssb2, hits give low values 0.653 | S. cerevisiae deletion strains, locus YNL233W, strain BNI4, hits give low values 0.777 | S. cerevisiae deletion strains, locus YNL248C, strain rpa49, hits give low values 0.417 | S. cerevisiae deletion strains, locus YNL250W, strain rad50, hits give low values 0.39 | S. cerevisiae deletion strains, locus YNL271C, strain bni1, hits give low values 0.335 | S. cerevisiae deletion strains, locus YNL298W, strain CLA4, hits give low values 0.328 | S. cerevisiae deletion strains, locus YNL307C, strain MCK1, hits give low values 0.295 | S. cerevisiae deletion strains, locus YNL322C, strain KRE1 (second series), hits give low values 0.507 | S. cerevisiae deletion strains, locus YNL322C, strain KRE1, hits give low values 0.877 | S. cerevisiae deletion strains, locus YNR049C, strain mso1, hits give low values 0.607 | S. cerevisiae deletion strains, locus YNR052C, strain pop2, hits give low values 0.75 | S. cerevisiae deletion strains, locus YOL147C, strain pex11, hits give low values 0.675 | S. cerevisiae deletion strains, locus YOR001W, strain rrp6, hits give low values 0.582 | S. cerevisiae deletion strains, locus YOR069W, strain VPS5, hits give low values 0.911 | S. cerevisiae deletion strains, locus YOR070C, strain gyp1, hits give low values 0.583 | S. cerevisiae deletion strains, locus YOR080W, strain dia2, hits give low values 0.841 | S. cerevisiae deletion strains, locus YOR083W, strain WHI5, hits give low values 0.581 | S. cerevisiae deletion strains, locus YOR106W, strain vam3, hits give low values 0.442 | S. cerevisiae deletion strains, locus YOR144C, strain elg1, hits give low values 0.681 | S. cerevisiae deletion strains, locus YOR184W, strain ser1, hits give low values 0.345 | S. cerevisiae deletion strains, locus YOR231W, strain MKK1, hits give low values 0.171 | S. cerevisiae deletion strains, locus YOR265W, strain rbl2, hits give low values 0.691 | S. cerevisiae deletion strains, locus YOR270C, strain vph1, hits give low values 0.298 | S. cerevisiae deletion strains, locus YOR290C, strain snf2, hits give low values 0.359 | S. cerevisiae deletion strains, locus YOR316C, strain cot1, hits give low values 0.82 | S. cerevisiae deletion strains, locus YPL051W, strain arl3, hits give low values 0.552 | S. cerevisiae deletion strains, locus YPL055C, strain LGE1, hits give low values 0.589 | S. cerevisiae deletion strains, locus YPL078C, strain atp4, hits give low values 0.485 | S. cerevisiae deletion strains, locus YPL106C, strain sse1, hits give low values 0.661 | S. cerevisiae deletion strains, locus YPL240C, strain hsp82, hits give low values 0.568 | S. cerevisiae deletion strains, locus YPL256C, strain CLN2, hits give low values 0.18 | S. cerevisiae deletion strains, locus YPR119W, strain clb2, hits give low values 0.815 | S. cerevisiae deletion strains, locus YPR141C, strain kar3, hits give low values 0.575 | S. cerevisiae deletion strains, locus YPR163C, strain tif3, hits give low values 0.547 | S. cerevisiae deletion strains, locus YPR167C, strain met16, hits give low values 0.739 | S. cerevisiae deletion strains, strain wtn01, hits give low values 0.684 | S. cerevisiae strains, strain wild type, hits give low values 0.819

— PubChem BioAssay AID1159580 (chemical genetic matrix, 2015)
